# Screening results deposited in PubChem by National Center for Advancing Translational Sciences (NCATS).
# IMPase inh: qHTS Assay for Identifying the Cell-Membrane Permeable IMPase Inhibitors | Inositol monophosphatase 1 (Rattus norvegicus), P97697 | CHO-M1 cells, IP1 accumulation, HTRF TR-FRET ratio | inhibition (IP1 accumulation), % at 46.1 µM | 120,000 tested, under 10 active | AID 901, 2007; active = well fitted curve in the direction sought with a large enough effect in the signal ratio, not every such curve was filed as active; inconclusive = small, poorly fitted or top-dose-only effect, or a change in a side signal; inactive = no such curve, though single readings can be large or run the other way; the % refers to the signal ratio;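 also: cells stimulated with carbachol in lithium chloride buffer; plate controls were DMSO basal wells for no effect and reference inhibitor wells for full effect; higher means more IMPase inhibition seen as more IP1 and lower FRET ratio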
#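 CHO-M1 cells (CHO stably expressing M1 receptor), compound up to 46 uM final, stimulated with carbachol (50 uM as added) in buffer with 50mM LiCl, pH 7.4, 30 min at 37C. Cytosolic IP1 read by TR-FRET; AC50 from Hill fits.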
# IMPase Li cell: qHTS Assay for Identifying the Cell-Membrane Permeable IMPase Inhibitors: Potentiation with Lithium | Potency, µM (top dose mostly 59.4 µM), for inactives: at the highest dose activity, negative = IMPase inhibition, hits mostly inhibitors | CHO-M1 cells, IP1 TR-FRET (IP-One), carbachol + lithium | 210,000 compounds, 0.35% hits;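 also: IP1 builds up when IMPase is blocked and the TR-FRET signal falls; potency is read from the fitted curve at half-maximal effect; plate controls were basal vehicle for no effect and high inhibitor control for full effect; nearly all actives have a fitted effect of over 50% in size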
#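 Test compounds were applied to CHO-M1 cells previously cultured for 16–30 h at 2000 per well. A small lithium amount accompanied them; after 30 min at 37C, IP1 was quantified by TR-FRET.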
# 12-hLO inh: qHTS Assay for Inhibitors of 12-hLO (12-human lipoxygenase); Polyunsaturated fatty acid lipoxygenase ALOX12 (Homo sapiens), P18054; purified 12-hLO, xylenol orange hydroperoxide absorbance; Potency, µM (top dose mostly 57.1 µM), for the others: top-dose activity change, negative = inhibition, usual class: inhibitors; 150,000 compounds, 0.12% hits; also: potency is read from the fitted curve at half-maximal effect; nearly all actives have a fitted effect of over 55% in size
# Target sequence (P18054 whole entry, looked up): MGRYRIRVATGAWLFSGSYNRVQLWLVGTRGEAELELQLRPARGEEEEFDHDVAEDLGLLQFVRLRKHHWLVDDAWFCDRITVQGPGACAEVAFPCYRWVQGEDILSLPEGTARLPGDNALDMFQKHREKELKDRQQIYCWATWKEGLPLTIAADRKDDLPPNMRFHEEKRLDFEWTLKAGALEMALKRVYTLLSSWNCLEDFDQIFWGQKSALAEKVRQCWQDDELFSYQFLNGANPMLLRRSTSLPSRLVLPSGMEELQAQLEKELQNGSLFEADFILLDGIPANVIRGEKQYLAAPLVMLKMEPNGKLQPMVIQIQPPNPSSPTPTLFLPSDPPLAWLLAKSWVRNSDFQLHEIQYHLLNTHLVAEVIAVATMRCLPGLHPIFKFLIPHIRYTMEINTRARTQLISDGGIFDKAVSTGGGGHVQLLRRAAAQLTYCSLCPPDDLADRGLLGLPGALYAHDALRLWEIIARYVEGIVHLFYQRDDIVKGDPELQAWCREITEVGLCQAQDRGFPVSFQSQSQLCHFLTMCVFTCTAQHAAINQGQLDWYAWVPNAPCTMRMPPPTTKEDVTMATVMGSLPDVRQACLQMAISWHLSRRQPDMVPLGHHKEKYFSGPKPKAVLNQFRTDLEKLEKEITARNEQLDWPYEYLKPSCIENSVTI
#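 Hydroperoxide output read as Fe(III)-xylenol orange absorbance, 573-to-405 nm ratio, after 30 min reaction with 40 uM arachidonic acid. Enzyme: 150 nM purified human 12hLO, 15 min compound preincubation; 25 mM Hepes pH 7.0, room temperature.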
# ALOX15B inhib: qHTS Assay for Inhibitors of 15-hLO-2 (15-human lipoxygenase 2). Potency, µM (titrated, usually from 57.1 µM), for inactives: top-dose activity change, negative = inhibition, actives largely listed as inhibitors. AID 881, 2007. purified 15hLO-2, xylenol orange hydroperoxide absorbance. 110,000 compounds, 0.56% hits. Polyunsaturated fatty acid lipoxygenase ALOX15B (Homo sapiens), O15296; also: potency is read from the fitted curve at half-maximal effect; nearly all actives have a fitted effect of over 60% in size
#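 Screening format was qHTS against 50 nM purified 15hLO-2 in Hepes pH 7.5 with detergent. Activity follows hydroperoxide formation from 45 uM arachidonic acid, measured as 573:405 nm absorbance ratio of the ferric-xylenol orange complex.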
# * = called active by the depositor; ? = inconclusive; nt = not tested or not shown; [ ] = remark or other dose. Sampled rows, rich in hits. Any-hit rate of the full collection: about 0.57%. Unless noted, calls follow the shape of the dose curve; as a rule, active = well fitted curve in the direction sought with a large enough effect; inconclusive = small, poorly fitted or top-dose-only effect, or another doubt; inactive = no such curve, though single readings can be large; an effect the other way counts as inactive or inconclusive. Unless noted, % is scaled to controls: 0 for no effect and ±100 for the full control effect.
SMILES,IMPase inh,IMPase Li cell,12-hLO inh,ALOX15B inhib
Oc1ccccc1C1Nc2cccc3cccc(c23)N1,4,11%[38.3 µM],?,2µM*
COc1ccc2[nH]c(=O)c(CN(C)C(=O)c3ccncc3)cc2c1,4,20%[38.3 µM],4%,-1%
O=C(c1ccc(Cl)cc1)c1nnc(-c2ccncc2)o1,-3,10µM*,-1%,-1%
COCCCn1c(-c2ccc(S(=O)(=O)N3CCOCC3)cc2)csc1=Nc1ccccc1,-13,10µM*,4%,1%
O=C1CC(Sc2nnc(-c3ccccc3)o2)C(=O)N1c1ccccc1 (stereo unspecified),?,?,-1%,-15%
Cc1cc(=O)c2c(O)c(O)ccc2o1,11,-1%[38.3 µM],-24%,-16%
O=C(NC(=S)Nc1ccc(N2CCCCC2)cc1)c1cccs1,7,4%,?,20µM*
COc1ccc(OC)c(C2C=C(C34CC5CC(CC(C5)C3)C4)NC(=S)N2)c1 (stereo unspecified),nt,-4%,7.1µM*,nt
CC(=O)N1CCN(c2ccc(NCc3ccc(F)cc3)cc2)CC1,15,12%[38.3 µM],?,25µM*
CCOC(=O)Cn1c(=NC(=O)c2nc3ccccc3s2)sc2cc(S(N)(=O)=O)ccc21,nt,10µM*,-3%,nt
COC(=O)C1=C(C(=O)OC)[C@@H]2Nc3ccccc3[C@@]23C[C@@H](C(=O)OC)N(S(=O)(=O)c2c(C)noc2C)C3=N1,nt,8%,-1%[11.4 µM],nt
COc1ccccc1CNc1ccc(N2CCCCC2)cc1,2,37%[38.3 µM],-8%,-13%[2.29 µM]
Nc1ncnc2c1ncn2[C@@H]1O[C@@H](C(=O)NC2CC2)[C@H](O)[C@@H]1O,1,nt,-2%,2%
Cc1ccc2nc(NC(=O)c3ccco3)sc2c1,-1,-8%[38.3 µM],-14%,0%
C[C@@]12C[C@H](O)C3[C@H](CCC4=CC(=O)CC[C@]43C)[C@H]1CC[C@@H]2c1csc(-c2ccccc2)n1 (stereo partly specified),nt,10%,nt,nt
CO[C@@H](CCO)C[C@H]1O[C@H](C(=O)OC(C)C)CC[C@@H]1C,nt,15%,nt,nt
Cc1ccc(-c2csc3nnc(SCC(=O)Nc4nsc(-c5ccccc5)n4)n23)cc1,1,-6%[38.3 µM],-9%,1%
CCOC(=O)c1sc2nc(NC(=O)COc3ccccc3)sc2c1C,-8,13µM*,4%,-6%
COC(=O)c1ccc(SCC(=O)NC2CCCCC2)c([N+](=O)[O-])c1,?,11µM*,-2%,nt
N#CCCn1c(=O)c(-c2ccc(F)cc2)nc2cnc(Oc3cccc(Cl)c3)nc21,nt,8.9µM*,6%,-1%
CC(=O)Cn1ncc(Br)c(Br)c1=O,nt,-21%,nt,nt
Cc1c(C(=O)O)sc2ncnc(N3CCCCC3C)c12 (stereo unspecified),?,5.6µM*,8%,0%
CC(=O)CSc1nc(N)c(C#N)c(-c2cccs2)c1C#N,-10,18%[38.3 µM],3%,-6%
COc1cccc(CN2CC(O)=C(c3nc(-c4ccc(Cl)cc4)cs3)C2=N)c1,18,5.6µM*,-25%,?
OCC(CO)(CBr)CBr,nt,13%,2%,-2%
SMILES,IMPase inh,IMPase Li cell,12-hLO inh,ALOX15B inhib
C=C(C)C(=O)Nc1nnc(-c2ccccc2C)s1,nt,22%,nt,nt
COc1cccc(C2/C(=C(\O)c3ccc(OC)c(OC)c3)C(=O)C(=O)N2c2cc(C)on2)c1 (stereo unspecified),?,10µM*,8%,9%
N=C1[C@@H](O)[C@]2(I)c3ccccc3N3C(=N)[C@H](O)[C@@H]4c5ccccc5N1[C@@H]4[C@@H]32,nt,-9%,-17%[11.4 µM],?
N#C/C(=C\c1ccc(N2CCOCC2)o1)c1ccccc1,4,28%[38.3 µM],-14%,10µM*
CC(C)(C)c1ccc(O)c(/C=N\O)c1,-6,1%[38.3 µM],-13%,-6%
COC(=O)C(C(=O)OC)C1c2ccccc2C=C(C)N1C(=O)OC (stereo unspecified),nt,2%,2%[11.4 µM],nt
Cc1ccc2nc(NC(=S)NC(=O)c3ccco3)sc2c1,nt,13µM*,-5%,nt
COC(=O)CCC(=O)NC(=S)Nc1sc(C)c(C)c1C(N)=O,nt,?,1%,nt
C=CCN1c2ccccc2[C@]23C[C@@H](C(=O)OC)N(S(=O)(=O)c4c(C)noc4C)C2=NC(C(=O)OC)=C(C(=O)OC)[C@H]13,nt,3%,1%[11.4 µM],nt
COc1ccc(-c2nnc(NC(=O)C(C)C)s2)c(OC)c1,?,13µM*,3%,3%
O=c1[nH]ncc2ccccc12,nt,-14%,-1%,-17%
O=C(CCC(=O)Nc1nnc(C2CCCCC2)s1)NCc1cccs1,0,14µM*,-3%,-12%
CCOC(=O)c1ccccc1NC(=O)c1cncc(Br)c1,?,1.3µM*,-2%,6%
C=C1c2c(Cl)ccc(O)c2C(O)=C2C(=O)[C@@]3(O)C(O)=C(C(N)=O)C(=O)[C@@H](N(C)C)[C@@H]3[C@@H](O)[C@H]12,1[20.6 µM],-8%,-6%[25.6 µM],10%[25.6 µM]
O=C(O)CCCN1C(=O)/C(=C/c2ccc(-c3nc4ccccc4s3)o2)SC1=S,4,15%,2%,16µM*
N#C/C(=C\c1ccc(O)c(O)c1)C(=O)NCCCCc1ccccc1,2,32%,?,16µM*
N#CCCn1c(=O)c(-c2cccc(C#N)c2)nc2cnc(Oc3cccc(Cl)c3)nc21,nt,11%,nt,-7%
Nc1nc2c(nc(Br)n2[C@@H]2O[C@H]3COP(=O)(O)O[C@@H]3[C@H]2O)c(=O)[nH]1,4,nt,-3%,4%
Clc1ccc(-n2ncc3c(N4CCCCCC4)ncnc32)cc1,?,39%[38.3 µM],-2%,-1%
CCOc1ccc(CCNC(=O)CSc2nnnn2C)cc1OCC,nt,-7%,nt,nt
Cc1cc(=O)oc2cc(OC(=O)CCN3C(=O)c4ccccc4C3=O)ccc12,-21,8.9µM*,-11%,3%
CC(C)(C)n1ncc2c(=O)n(CC(=O)NCCc3ccccc3)cnc21,12,-1%,9%,nt
C[C@H](N)C1CCC(C(=O)Nc2ccncc2)CC1 (stereo partly specified),2,nt,2%,9%
Cc1sc(NC(=S)NC(=O)CCc2ccccc2)c(C(N)=O)c1C,nt,11µM*,-7%,nt
CC(=O)c1sc(NC(=O)COc2ccc(C(C)C)c(C)c2)nc1C,nt,11µM*,nt,nt
CC1(OC(=O)C2CCCC2)C(=O)C=C2C=C(c3ccsc3)N(c3cccc(C#N)c3)C=C2C1=O (stereo unspecified),nt,1%,-25%[11.4 µM],nt
CC(C)(C)c1ccc(O)c(O)c1,nt,-10%,-14%,5µM*
C[C@H]1Cc2c(-c3ccccc3)nc3c(c2CO1)CN(C(=O)c1cccnc1)CC3,nt,2%,2%[11.4 µM],nt
O=C(O)CCCCCN1C(=O)/C(=C\c2ccncc2)SC1=S,nt,8%,4%,nt
